A selection: hits, their analogues and other compounds. The true share with any hit is near 0.69%.
Integrin act MD: activates integrin-mediated alleviation for muscular dystrophy; alpha7betagal myoblasts, beta-gal FDG fluorescence, 48 h; Potency, µM (highest dose often 38.3 µM), without a hit: top-dose activation, hits mostly activators; 0.064% of 350,000 active; AID 624291;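 further: potency means the concentration at half of the fitted maximal effect; 100% = response of the positive control SU9516; nearly all actives have a fitted effect of over 60% in size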
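Alpha7betagal+/- myoblasts (passage 13) were plated 16-24 hr, then exposed to compounds (1:260 dilution of DMSO stock) for 48 hours at 37C. After MPER lysis, β-galactosidase reporter activity was read as FDG fluorescence (ex 480/em 540) after 30 minutes.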
PKM2 act: activators of human pyruvate kinase M2 | P14618 | purified PKM2, Kinase-Glo ATP luminescence, activation; response scale: 0% is enzyme alone, no compound | Potency, µM (series often up to 57.5 µM), inactives show top-dose activation, actives largely listed as activators | 0.34% of 260,000 active | AID 1631; further: potency means the concentration at half of the fitted maximal effect; on the % scale 0 is the no-effect control and ±100 the full control effect; nearly all actives have a fitted effect of over 55% in size
Target sequence (P14618 whole entry, looked up): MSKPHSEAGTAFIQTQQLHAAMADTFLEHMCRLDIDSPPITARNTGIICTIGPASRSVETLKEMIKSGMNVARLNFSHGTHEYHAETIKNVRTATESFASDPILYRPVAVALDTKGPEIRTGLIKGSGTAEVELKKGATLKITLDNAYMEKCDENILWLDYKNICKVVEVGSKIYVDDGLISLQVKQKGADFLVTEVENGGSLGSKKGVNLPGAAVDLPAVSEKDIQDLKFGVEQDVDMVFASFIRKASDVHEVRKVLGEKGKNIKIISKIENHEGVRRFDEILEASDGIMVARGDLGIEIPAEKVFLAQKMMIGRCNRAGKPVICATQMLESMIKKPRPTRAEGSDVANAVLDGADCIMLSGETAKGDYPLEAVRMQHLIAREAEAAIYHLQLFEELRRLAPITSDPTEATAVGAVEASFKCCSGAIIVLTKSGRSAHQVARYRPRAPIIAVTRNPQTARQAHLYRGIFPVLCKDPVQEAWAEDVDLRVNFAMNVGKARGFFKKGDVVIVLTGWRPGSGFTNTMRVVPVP
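ATP formation by purified human PK-M2, quantified via coupled luciferase luminescence after 1 h at room temperature with 0.1 mM ADP and 0.5 mM PEP final.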
IL2 activator: activators of IL-2. IL-2 activation reporter assay, cell-based qHTS; stimulated with anti-CD3/CD4/CD28 beads; in transgenic mouse T cells. activation, % (series mostly up to about 46 µM). 0.065% of 360,000 active. AID 652025; in the data active means activation above about 50%; inconclusive means mostly about 30% to 49%; further: 0% is about no effect
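First, unstimulated transgenic mouse T cells were exposed to compound for 60 min. Next, anti-CD3/anti-CD4-coated beads with anti-CD28 were added. Finally, after 18 h at 37 degrees C, EGFP and DsRed were imaged.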
TCR act: activators of T cell receptors; Potency, µM (series often up to 9.22 µM), for inactives: top-dose activation of IL-2 secretion, usual class: activators; 330,000 tested, under 10 active; primary human leukocytes, anti-CD3, IL-2 HTRF, 48 h; further: % of control where 0% means no effect
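Primary human leukocytes were stimulated with a-CD3 beads plus compounds for 48 hr without co-stimulation; secreted IL-2 was quantified by HTRF using a-IL-2-K (europium cryptate) and a-IL-2-d2, excited at 320nm with acceptor emission read at 665nm.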
A-T KAP1 phos: potential ataxia-telangiectasia treatments restoring KAP-1 phosphorylation; F2112 A-T fibroblasts, KAP-1 phosphorylation AlphaLISA; neocarzinostatin DNA damage 30 min before lysis; Potency, µM (highest dose often 57.5 µM), for the others: top-dose activation, most hits filed as activators; 0.19% of 320,000 active; AID 485349; further: potency means the concentration at half of the fitted maximal effect; % of control where 0% means no effect; nearly all actives have a fitted effect of over 45% in size
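hTERT-immortalized A-T patient fibroblasts (F2112), 500 cells/well in OPTI-MEM, 1% FBS, got compounds for 60 min, then NCS for 30 min at 37C. Lysates were then assayed for phospho-KAP-1 by AlphaLISA (anti-pKAP1 donor, anti-KAP1 acceptor beads), 6 hr at 25C.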
Tb PFK inh: T. brucei PFK enzyme inhibition | O15648 | T. brucei PFK, ADP-Glo luminescence | Potency, µM (highest dose often 57.5 µM), inactives show at the top dose activity, negative = inhibition, usual class: inhibitors | 0.17% of 330,000 active | AID 485367;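 further: potency means the concentration at half of the fitted maximal effect; 0% = uninhibited 1x PFK enzyme wells and -100% = no-enzyme wells; nearly all actives have a fitted effect of over 60% in size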
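ADP-Glo luminescence quantified ADP after 45 min at room temperature, with 1.25 nM T. brucei PFK, 0.1 mM ATP and 0.5 mM fructose-6-phosphate in pH 8.0 TEA buffer. qHTS titrations up to 57 µM; curves classified by quality.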
* hit, by the source's call; ? = inconclusive; . = no result shown; [ ] = remark or other dose. Unless noted, the call rests on the fitted dose curve; in most records, active means well fitted curve in the direction sought with a large enough effect; inconclusive means small, poorly fitted or top-dose-only effect, or another doubt; inactive means no such curve, though single readings can be large; an effect the other way counts as inactive or inconclusive.

SMILES	Integrin act MD	PKM2 act	IL2 activator	TCR act	A-T KAP1 phos	Tb PFK inh
COc1ccc(S(=O)(=O)N2CCN(C(=O)COc3ccccc3)CC2)cc1	13%	14µM*	-1	3%	-5%	-7%
CC#CCN1c2ccccc2[C@]23C[C@@H](C(=O)OC)N(C(=O)CC(C)C)C2=NC(C(=O)OC)=C(C(=O)OC)[C@H]13	.	3%[11.5 µM]	.	.	.	.
C/C=C\C=C\C(=O)N1CC2(CC(c3cccc(NC(=O)CC)c3)=NO2)C[C@H]1C(N)=O (some centres not stated)	-2%	7.9µM*	-2	-1%	-42%	?
COc1ccc2nc(N3CCCCC3)c(C#N)cc2c1	16%	14%	0	15%	20µM*	1%
CN(C)CC(C(=O)c1ccccc1)c1ccccc1 (configuration not stated)	-10%	0%	-6	2%	32µM*	-9%
Cn1c(=O)oc2cc(S(=O)(=O)Nc3ccccc3O)ccc21	13%	14µM*	2	-1%	-4%	-8%
COc1ccc(/C=N/Nc2nonc2N)cc1	6%	5%	0	-1%	2%	3%
CCOc1ccc(CNc2cccc(SC)c2)cc1	-17%	14µM*	-1	-2%	2%	-3%
COc1ccc2ccc(=O)oc2c1	-8%	1%	0	7%	10%	-12%
COC(=O)C1=C(C(=O)OC)[C@@H]2Nc3ccccc3[C@@]23C[C@@H](C(=O)OC)N(S(=O)(=O)c2c(C)noc2C)C3=N1	.	5%[11.5 µM]	.	.	.	.
CC(=O)c1ccc(NC(=S)NC(=O)/C=C/c2ccc(F)cc2)cc1	-25%	.	1	5%	3.2µM*	-3%
O=C(Nc1ncc2c(n1)CC(c1cccc(Cl)c1)CC2=O)c1ccco1 (configuration not stated)	18%	-14%	-2	-4%	13µM*	0%
CCCCNC(=O)C1(C)CCN1C(=O)c1ccc(OC)c(F)c1 (configuration not stated)	.	.	0	.	.	.
C[C@H]1Cc2c(-c3ccccc3)nc3c(c2CO1)CN(C(=O)c1cccnc1)CC3	.	-7%[11.5 µM]	.	.	.	.
CCN(CC)CCCCn1c(-c2ccccc2)nc2c(NCCOC)nc(C)nc21	.	0%	.	.	.	.
COc1ccc(-c2ncncc2-c2csc(C)n2)c(O)c1OC	-8%	5%	0	-3%	-1%	-2%
COC(=O)C1=C(C(=O)OC)[C@@H]2N(C)c3ccccc3[C@@]23C[C@@H](C(=O)OC)N(S(=O)(=O)c2ccc(OC)cc2)C3=N1	.	-1%[11.5 µM]	.	.	.	.
CCCN1CCN(S(=O)(=O)c2ccc3c(c2)OCCO3)CC1	11%	?	1	-4%	5%	-1%
O=C(O)c1ccc(S(=O)(=O)N[C@H](Cc2ccc(C(F)(F)F)cc2)C(=O)O)cc1	.	.	.	.	13%	5%
CCCOc1ccc(C(=O)CCC(=O)OCC(=O)Nc2ccc(OCC)cc2)cc1	.	-3%	.	.	14µM*	3%
COc1cccc(CNC(=O)C2CCN(S(=O)(=O)c3ccc(C)cc3)CC2)c1	10%	.	-2	-2%	0%	1%
O=C(CSc1nnc(C2CC2)n1C1CC1)c1cccs1	10µM*	.	1	-7%	-8%	0%
COc1ccc(S(=O)(=O)N2CCN(C(=O)COc3ccc4c(C)cc(=O)oc4c3)CC2)cc1	-28%	14µM*	-5	3%	12%	-2%
CCNc1nc(Sc2ccc(C)cc2)cc(C(F)(F)F)n1	0%	5%	-2	-14%	32µM*	0%
CC(=O)c1cnc2nc(C(F)(F)F)nn2c1C	22%	11%	-1	-2%	21%	3%
SMILES	Integrin act MD	PKM2 act	IL2 activator	TCR act	A-T KAP1 phos	Tb PFK inh
COc1ccc(OC)c(/C=C/c2nc3ccccc3[nH]c2=O)c1	11%	-7%	139*	-4%	2%	0%
Cc1ccc(S(=O)(=O)c2cc3ccc(O)cc3oc2=O)cc1C	17%	.	0	-5%	20µM*	2%
CC[n+]1c(/C=C/c2c[nH]c3ccccc23)ccc2cc(C)ccc21	-68%	-18%	68*	5%	-6%	-2%
N#Cc1c(N)n(CCNC(=O)c2cccs2)c2nc3ccccc3nc12	-11%	30%	0	0%	9%	1%
CCCC[C@@H]1C[C@H]1C(NC(=O)c1ccccc1)c1ccc(-c2ccccc2)cc1 (some centres not stated)	.	1%	.	.	.	.
COC(=O)C1=NNC2(c3ccc(C)cc3)C(=O)N(c3ccc(C)cc3)C(=O)C12 (configuration not stated)	-6%	-3%	2	-8%	-2%	-2%
NS(=O)(=O)c1ccc(NC(=O)CSc2ccccn2)cc1	7%	28µM*	-3	-3%	-2%	-23%
Cc1nc(SCC(=O)c2ccccc2)c(C#N)c(-c2ccco2)c1C(=O)NCc1ccco1	-32%	25µM*	1	2%	6%	2%
COCCOC(=O)c1c(C)nc(SCC(=O)Nc2ccc(OC)cc2)c(C#N)c1-c1ccco1	2%	4%	1	-6%	.	3%
CC#CCN1c2ccccc2[C@]23C[C@@H](C(=O)OC)N(S(=O)(=O)c4ccc(C#N)cc4)C2=NC(C(=O)OC)=C(C(=O)OC)[C@H]13	.	-6%[11.5 µM]	.	.	.	.
Oc1ccc(COCc2ccc(F)cc2)c2cccnc12	.	.	.	.	2%	3%
COc1cc(/C=C/CN2CCN(Cc3ccc(C)o3)C(CCO)C2)ccc1O (configuration not stated)	14µM*	0%	-1	1%	0%	-5%
CC1(OC(=O)C2CCCC2)C(=O)C=C2C=C(c3ccsc3)N(c3ccc(CO)cc3)C=C2C1=O (configuration not stated)	.	-7%[11.5 µM]	.	.	.	.
Cc1noc(C)c1S(=O)(=O)N1CCc2nc(COc3ccccc3)c3c(c2C1)CO[C@@H](C)C3	.	-5%[11.5 µM]	.	.	.	.
COC(=O)C1=C(C(=O)OC)[C@@H]2N(Cc3ccccc3)c3ccccc3[C@@]23C[C@@H](C(=O)OC)N(S(=O)(=O)c2cccs2)C3=N1	.	-8%[11.5 µM]	.	.	.	.
CCN(CC)C(=O)c1ccc(/C=C/c2c[nH]c3ccccc23)[n+](C)c1	-13%	-11%	79*	15%[46.1 µM]	-4%	1%

Bioassay records (PubChem)
